Results filed as inconclusive are left out. The source made the active and inactive calls. Calls come from the whole dose curve; as a rule, active = well fitted cell-killing curve with a large enough effect; inconclusive = small, poorly fitted or top-dose-only effect, or effect the other way; inactive = no such curve, though single readings can be large or run the other way.
assay: Viability qHTS for spleen associated tyrosine kinase inhibitor (SYKi) naive MV4-11 cells (AID 1963823); conditions: MV4-11 AML viability, CellTiter-Glo luminescence, 72 h; series mostly up to 45 µM; note: nearly all actives have a fitted effect of over 40% in size
Summary of the method: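 Read-out: CellTiter-Glo luminescence. Exposure: 72 hr, 37 C, 5% CO2, 95% humidity. Cells: MV4-11 without SYK inhibitor history, 500/well, qHTS format.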
Potency is the fitted concentration of half-maximal effect.

**Q.** With `Nc1nc(N)c2nc(-c3cccc(O)c3)cnc2n1` as the compound, how does the Potency read?
**A.** 1.84 µM (active)

**Q.** With `COc1ccccc1-n1c(SCC(=O)Nc2nc3ccc(C)cc3s2)nc2c(c1=O)SCC2` as the compound, how does the Potency read?
**A.** inactive

**Q.** Which Potency does the source give for `Cc1ccc(-c2c(-c3nn(C)c4ncnc(N5CCC(N6CCCCC6)C5)c34)cnn2C)cc1` (centres undefined) here?
**A.** 16.4 µM (active)

**Q.** Which Potency does the source give for `COc1cc([C@H]2OC[C@]3(OC(C)=O)[C@@H](c4ccc(O[C@@H]5O[C@H](CO)[C@@H](O)[C@H](O)[C@H]5O)c(OC)c4)OC[C@H]23)ccc1O` here?
**A.** inactive

**Q.** For `Oc1cccc(C2NC(=S)Nc3cccc(F)c32)c1` (centres undefined), which Potency is on record?
**A.** 4.61 µM (active)

**Q.** For `CC(C)CN(CC(=O)N(CCCN1CCCC1=O)CC(N)=O)C(=O)CNCCc1ccccc1F`, which Potency is on record?
**A.** inactive

**Q.** Which Potency does the source give for `CCCc1[nH]nc2c1C(c1cc(Cl)cc(Cl)c1O)C(C#N)=C(N)O2` (centres undefined) here?
**A.** 16.4 µM (active)

**Q.** For `CCOc1ncc(S(=O)(=O)N2CCN(CC)CC2)cc1-c1nc2c(CC)n(CCOC)nc2c(=O)[nH]1`, which Potency is on record?
**A.** inactive

**Q.** Which Potency does the source give for `CC(=O)OC(C)C(C)(O)C(=O)O[C@@H]1CC[C@]2(C)CC(=O)C(=C(C)C)C[C@H]2[C@]1(C)OC(C)=O` (some centres undefined) here?
**A.** 5.63 µM (active)

**Q.** With `COc1ccc(Cl)cc1[C@@]1(F)C(=O)Nc2cc(C(F)(F)F)ccc21` as the compound, how does the Potency read?
**A.** 9.2 µM (active)

**Q.** Which Potency does the source give for `COc1c2ccoc2cc2oc(CO[C@@H]3O[C@H](CO)[C@@H](O)[C@H](O)[C@H]3O)cc(=O)c12` here?
**A.** inactive

**Q.** Which Potency does the source give for `O=C(Nc1ccc(C(O)(C(F)(F)F)C(F)(F)F)cc1)c1ccc(C(F)(F)F)cc1` here?
**A.** 1.84 µM (active)

**Q.** For `C=C1CN(Cc2ccc(C(=O)Nc3ccccc3N)cc2)C(=O)c2ccccc21`, which Potency is on record?
**A.** 0.651 µM (active)

**Q.** For `O=C1NC2CCc3nc4ccccc4c(=O)n3C2=Nc2ccccc21` (centres undefined), which Potency is on record?
**A.** inactive

**Q.** Which viability (% of control) does the source give for `CC1OC(OC2C(C)OC(OC3C(OC(=O)/C=C/c4ccc(O)cc4)C(CO)OC(OC4(COC(=O)/C=C/c5ccc(O)cc5)OC(CO)C(O)C4O)C3OC3OCC(O)(CO)C3O)C(O)C2O)C(O)C(O)C1O` (centres undefined) here?
**A.** 86.5% [at 9.25 µM] (inactive)

**Q.** For `COC(=O)C[C@@H]1C(C(=O)O)=CO[C@@H](O[C@@H]2O[C@H](CO)[C@@H](O)[C@H](O)[C@H]2O)/C1=C\COC(=O)/C=C/c1ccc(O)c(OC)c1`, which Potency is on record?
**A.** inactive

**Q.** For `Cc1cc(C(=O)Nc2cccc(C(=O)Nc3cccc(C(F)(F)F)c3)c2)on1`, which Potency is on record?
**A.** inactive

**Q.** With `COc1ccc(C2=NC(c3ccc(Cl)cc3)C(c3ccc(Cl)cc3)N2C(=O)N2CCNC(=O)C2)c(OC(C)C)c1` (centres undefined) as the compound, how does the Potency read?
**A.** 16.4 µM (active)

**Q.** With `CC1(C)CCC[C@@]2(C)[C@H]1[C@H](O)C=C(CO)[C@]2(O)CO` as the compound, how does the Potency read?
**A.** inactive

**Q.** Which Potency does the source give for `CC(C)C1(O)C=C2C(=O)CC3C(C)(C(=O)O)CCCC3(C)C2CC1` (centres undefined) here?
**A.** inactive

**Q.** Which Potency does the source give for `CC1=C2CC(=O)C(C)CC/C=C(\C)CC2(O)OC1=O` (centres undefined) here?
**A.** inactive

**Q.** Which viability (% of control) does the source give for `CC(/C=C/C=C(\C)C(=O)O[C@@H]1O[C@H](CO[C@@H]2O[C@H](CO)[C@@H](O)[C@H](O)[C@H]2O)[C@@H](O)[C@H](O)[C@H]1O)=C\C=C\C=C(C)\C=C\C=C(/C)C(=O)O[C@@H]1C[C@](O)(C(=O)O)C[C@@H](O)[C@H]1OC(=O)/C=C/c1ccc(O)c(O)c1` here?
**A.** 78.4% [at 9.25 µM] (inactive)

**Q.** With `CC(=O)c1ccc2c(c1)N(CCCN1CCC(CCO)CC1)c1ccccc1S2` as the compound, how does the Potency read?
**A.** 26.6 µM (active)

**Q.** With `CN(CCc1ccc(Nc2ncc(-c3cccnc3)s2)cc1)Cc1ccccc1` as the compound, how does the Potency read?
**A.** 0.366 µM (active)

**Q.** For `Cc1cccc(Nc2cc(Cl)nc(SCC(=O)O)n2)c1C`, which Potency is on record?
**A.** inactive

**Q.** For `CC(C)(O)C1CCC(C)(C2CCC3(C)C4CCC5C(C)(C(=O)OC6OC(CO)C(O)C(O)C6O)C(O)CC(O)C56CC46CCC23C)O1` (centres undefined), which Potency is on record?
**A.** inactive

**Q.** With `NC(=O)CCCSc1nc(N)nc(-c2c(Cl)cc3c4c(cccc24)COC3)n1` as the compound, how does the Potency read?
**A.** 0.0651 µM (active)

**Q.** Which Potency does the source give for `O=C1C(Cc2ccc(O)cc2)N2C(=O)CCN(C(=O)NCc3ccccc3)C2CN1Cc1cccc2ccccc12` (centres undefined) here?
**A.** 1.46 µM (active)

**Q.** With `CC(O)C(O)/C=C/C=C/C(=O)O[C@@H]1C=C2COC(=O)[C@]2(O)[C@@]2(C)CCCC(C)(C)C12` (some centres undefined) as the compound, how does the Potency read?
**A.** inactive

**Q.** For `C[C@@H]1[C@H]2[C@H](O[C@@H]3O[C@H](CO)[C@@H](O)[C@H](O)[C@H]3O)OC=C(C(=O)O)[C@H]2C[C@@H]1OC(=O)/C=C/c1ccc(O)cc1`, which Potency is on record?
**A.** inactive

**Q.** With `CCOC(=O)[C@@H](N)Cc1ccc(-c2cc(O[C@H](c3ccc(Cl)cc3-n3ccc(C)n3)C(F)(F)F)nc(N)n2)cc1` as the compound, how does the Potency read?
**A.** 8.33 µM (active)

**Q.** With `CC1(C)CC[C@]2(C(=O)O[C@@H]3O[C@H](CO[C@@H]4O[C@H](CO)[C@@H](O)[C@H](O)[C@H]4O)[C@@H](O)[C@H](O[C@@H]4O[C@H](CO)[C@@H](O)[C@H](O)[C@H]4O)[C@H]3O)CC[C@]3(C)C(=CCC4[C@@]5(C)CC[C@H](O[C@@H]6OC[C@@H](O)[C@H](O)[C@H]6O)[C@@](C)(C(=O)O)C5CC[C@]43C)[C@@H]2C1` (some centres undefined) as the compound, how does the viability (% of control) read?
**A.** 83.1% [at 9.25 µM] (inactive)

**Q.** With `CC[C@H](C)/C=C(C)/C=C/C1=CC2=C(Cl)C(=O)[C@](C)(O)[C@H](OC(C)=O)[C@H]2CO1` as the compound, how does the Potency read?
**A.** 12.8 µM (active)

**Q.** For `CSCC1OC(n2cnc3c(=O)[nH]cnc32)C(O)C1O` (centres undefined), which Potency is on record?
**A.** inactive

**Q.** With `CC(C)(O)C1=CCC23COC(C2)C(O)(C(=O)O)CCC13` (centres undefined) as the compound, how does the Potency read?
**A.** inactive

**Q.** With `CC(C)=CCC[C@](C)(O)[C@H]1CC[C@]2(C)[C@@H]1[C@H](O)CC1[C@@]3(C)CC[C@H](O)C(C)(C)[C@@H]3[C@@H](O[C@@H]3O[C@H](CO)[C@@H](O)[C@H](O)[C@H]3O[C@@H]3O[C@H](CO)[C@@H](O)[C@H](O)[C@H]3O)C[C@]12C` (some centres undefined) as the compound, how does the Potency read?
**A.** inactive

**Q.** For `NCCCC[C@H](NC(=O)[C@@H]1Cc2ccccc2CN1C(=O)CCC(=O)c1ccccc1)C(=O)NCC(c1ccccc1)c1ccccc1`, which Potency is on record?
**A.** 20.6 µM (active)

**Q.** Which Potency does the source give for `COC(=O)C1=CO[C@@H](O[C@@H]2O[C@H](CO)[C@@H](O)[C@H](O)[C@H]2O)[C@H]2[C@@H]1CC(OC)O[C@@H]2C` (some centres undefined) here?
**A.** inactive

**Q.** Which Potency does the source give for `C=CC(C)(O)CC/C=C(\C)C(=O)OC1C(O)C(CO)OC(OC(=O)C23CCC(C)(C)CC2C2=CCC4C5(C)CCC(OC6OC(COC7OCC(OC(C)=O)C(O)C7OC7OC(COC(C)=O)C(O)C(O)C7OC(C)=O)C(O)C(O)C6OC6OCC(O)C(O)C6O)C(C)(C)C5CCC4(C)C2(C)C(O)C3O)C1OC1OCC(OC2OCC(O)C(OC3OCC(O)C(O)C3O)C2O)C(O)C1O` (centres undefined) here?
**A.** 0.631 µM (active)

From PubChem BioAssay (NCATS)
